This is an account of results in PubChem BioAssay AID720602 (Broad Institute, 2013).

Structures are written as SMILES. Entries with a potency or affinity are not part of this list. Calls of active or inactive are those of the source.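 Rule for the calls: active = signal drop at all three exposure times, half-maximal concentration at most twice the top valid dose; inconclusive = exposure times give differing calls; inactive = inactive at every exposure time.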

The nature of the test: cytotoxicity in LOX IMVI melanoma cells – cell-based, CellTiter-Glo ATP luminescence, 8/24/48 h, dry powder, HRAS target identification, dose response (AID 720602). Background: ATP-based viability assays read luminescence as a measure of living cells.

Consider `Cc1onc(C(=O)N2CCN(C(c3ccncc3)c3ccncc3)CC2)c1[N+](=O)[O-]`, for which the outcome was inactive.
Then `CCC(=O)N(c1ccc(OC)c(Cl)c1)C(C(=O)NCCc1ccccc1)c1cccs1` (configuration not stated), with “inactive”.
